Out of some 220,000 compounds screened, about 770 (0.35%) were called active. Not shown: some 15% with an inconclusive outcome. The full list was thinned out, with actives kept by preference. Unmarked numbers belong to inactive results. Rule as the data show it: active = binding response below about 49% or above about 150%; inconclusive = no clear call, values can overlap the other calls; inactive = in between.

Guanine nucleotide-binding protein G(o) subunit alpha (Homo sapiens), sequence (P09471 whole entry, looked up): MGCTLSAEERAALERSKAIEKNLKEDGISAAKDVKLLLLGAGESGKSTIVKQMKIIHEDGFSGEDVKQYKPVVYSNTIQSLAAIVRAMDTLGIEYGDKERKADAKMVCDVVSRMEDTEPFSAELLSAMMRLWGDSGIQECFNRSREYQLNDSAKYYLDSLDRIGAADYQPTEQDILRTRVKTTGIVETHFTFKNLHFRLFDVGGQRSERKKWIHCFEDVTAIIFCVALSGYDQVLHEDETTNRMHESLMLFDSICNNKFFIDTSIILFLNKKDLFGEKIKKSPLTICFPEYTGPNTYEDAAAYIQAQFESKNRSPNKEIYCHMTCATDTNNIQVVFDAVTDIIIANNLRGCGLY

This test has as its target Guanine nucleotide-binding protein G(o) subunit alpha (Homo sapiens) (UniProt P09471). As to the kind of experiment: compounds changing RGS7 association with Galphao – biochemical, multiplexed bead flow cytometry, primary screen (AID 1439).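 Also: fluorescent Galphao held in activated GDP-AlF4 state binding bead-coupled RGS7.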 Particulars: at 10 µM, actives lie on both sides. For orientation: Flow cytometry measures light scatter and fluorescence of single cells or particles in a stream.
Turning to `COC(=O)c1cc2n(n1)CCCNC2=O`, the binding response (% of control) was 106%.

In the case of `O=C(Nc1ccccc1)c1cccnc1Nc1ccccc1`, the binding response (% of control) is 99.9%.

With `CCOCCCNCc1ccc(OCc2ccc(F)cc2)c(OC)c1`, the binding response (% of control) was 103%. As for `CCC(=O)N1CCC(C(N)=O)(N2CCCCC2)CC1`, the figure is 161% (active); as for `CCOC(=O)CSc1nc2c(sc(=S)n2CCc2ccccc2)c(=O)n1Cc1ccco1`, 113%; as for `COc1cccc2c1OCC(CN1CCN(C3CCCCC3)C(CCO)C1)=C2` (stereo unspecified), 103%. `N#Cc1nc(COc2ccc(-c3ccccc3)cc2)oc1NCc1cccnc1`: the binding response (% of control) is 202% (active).

On to `O=C(NC1CCCC1)C(c1ccc(N2CCOCC2)cc1)N(C(=O)c1ccco1)c1ccccc1F` (stereo unspecified), for which the binding response (% of control) is 95.4%. Under `CCOc1ccc(CN2CCN(Cc3ccc(C)o3)CC2CCO)cc1` (stereo unspecified) stands 98.7%; under `CCN(CC)CCOC(=O)c1ccc(NC(=O)CNC(=O)c2ccccc2)cc1`, 98.5%. With `CCCCCCCNc1nc(Cl)nc(NCCO)n1`, the binding response (% of control) was 93.6%. For `O=C(CN1C(=O)NC2(CCCCCC2)C1=O)NC1CC1`, the binding response (% of control) is 123%. As for `CN(c1ccccc1)c1ccc(/C=c2\s/c(=C(/C#N)C(=O)C(C)(C)C)n(Cc3ccco3)c2=O)cc1`, the figure is 421% (active); as for `Cc1ccc(N=Nc2c(C)[nH]n(-c3ccccc3)c2=O)cc1`, 100%. As for `O=C(O)CCCCCNc1ncnc2ccc(Br)cc12`, the figure is 91.8%; as for `S=C(Nc1cccc(Br)c1)N1CCn2cccc2C1c1cccnc1` (stereo unspecified), 102%. Under `CC1(C)CC(=O)C(CC(=O)N2CCC(Cc3ccccc3)CC2)C(=O)C1` stands 106%; under `CC(=O)Nc1ccc(NC(=O)COc2ccccc2C(=O)Nc2cccc(Cl)c2Cl)cc1`, 94.1%; under `CN(C)c1ccc2c(=O)[nH][nH]c(=O)c2c1`, 104%. In the case of `CCn1cc(C(=O)NCCCN2CCCCCC2)c(=O)c2cc(S(=O)(=O)N3CCc4ccccc4C3)ccc21`, the binding response (% of control) is 103%. Under `COc1ccccc1NC(=O)C[n+]1ccccc1` stands 99.2%; under `COc1ccc(C(=O)NC2CCN(C(=S)NCCc3ccccc3)CC2)cc1`, 91.3%. For `CCC(C)CN1CCC(CO)(Cc2ccccc2Cl)CC1` (stereo unspecified), the binding response (% of control) is 103%. As for `O=C(CCN1CCN(C/C=C/c2ccccc2)CC1)Nc1cccc(F)c1`, the figure is 101%; as for `CCOc1ccccc1NC(=O)c1cc(S(=O)(=O)N2CCC3(CC2)OCCO3)ccc1F`, 15.2% [inhibitor] (active); as for `Cc1c(C(=O)Nc2ccccc2)sc2nc3n(c(=O)c12)CCCCC3`, 94.2%. As for `Cc1cnc(C(=O)N2CCCC(C(=O)c3ccc(C(F)(F)F)cc3)C2)cn1` (stereo unspecified), the figure is 107%; as for `COc1cccc(-n2nc(C(=O)N3CCN(Cc4ccccc4)CC3)c3ccccc3c2=O)c1`, 98.7%; as for `CN(CCC1CCOCC1)Cc1cn[nH]c1-c1ccc(-c2ccccc2)cc1`, 93%. Take `CN1CCN(C(CNS(=O)(=O)c2cccs2)c2cccnc2)CC1` (stereo unspecified): the binding response (% of control) was -9.98% [inhibitor] (active). As for `Cc1cccc(C)c1NC(=O)Nc1ccccc1-n1ccnc1`, the figure is 99.6%; as for `CCCCOC(=O)Cn1c(=O)n(CC(=O)OCCCC)c2cc(C)ccc21`, 103%. Under `COC(=O)CN1C(=O)N/C(=C/c2ccc(OC)c(C)c2OC)C1=O` stands 103%; under `O=C(OCC1O[C@@H](OC(=O)c2cc(O)c(O)c(O)c2)[C@@H](OC(=O)c2cc(O)c(O)c(O)c2)[C@@H](OC(=O)c2cc(O)c(O)c(O)c2)[C@@H]1OC(=O)c1cc(O)c(O)c(O)c1)c1cc(O)c(O)c(O)c1` (stereo partly specified), 20.5% [inhibitor] (active); under `CC(C)N1CCC(N2CCN(Cc3cccnc3)CC2CCO)CC1` (stereo unspecified), 100%.

With `CC(OC(=O)c1ccc2ccccc2n1)C(=O)c1ccccc1` (stereo unspecified), the binding response (% of control) was 104%. As for `CCN1CCN(Cc2c(O)ccc3c(=O)c(-c4ccc(OC)c(OC)c4)c(C(F)(F)F)oc23)CC1`, the figure is 97.2%.

As for `N/C(=N/O)c1cccn1Cc1ccccc1[N+](=O)[O-]`, the binding response (% of control) is 99.3%. As to `O=C(O)c1ccccc1-c1ccccc1C(=O)NCc1cccnc1`, the binding response (% of control) is 104%. As for `N#Cc1nc(Cc2ccccc2)oc1NCCc1ccccc1`, the figure is 102%. On to `COc1ccc(C2CC(c3ccccc3)Nc3ncnn32)cc1` (stereo unspecified), for which the binding response (% of control) is 93.2%. Under `CN(C)c1ccc(/C=N/NC(=O)C(O)c2ccc(Br)cc2)cc1` (stereo unspecified) stands 101%. Under `Cc1cccc2c1N(CCOc1ccccc1)C(=O)C2=O` stands 86.4%; under `Cc1ccc(CN2CCN(Cc3ccccc3-c3ccco3)CC2CCO)o1` (stereo unspecified), 90.6%; under `CN(C)S(=O)(=O)Oc1ccccc1C(=O)Nc1ccccc1Cl`, 223% (active). With `COc1ccccc1C(=O)n1nc(-c2ccccc2)nc1N`, the binding response (% of control) is 100%. Under `COCCCN1C(=O)C(=O)/C(=C(/O)c2ccc3c(c2)CC(C)O3)C1c1cccnc1` (stereo unspecified) stands 93.5%; under `COc1ccccc1NC(=O)CCCc1c[nH]c2ccccc12`, 312% (active). Under `CCOC(=O)N1CCN(C(=O)COc2ccc(Cl)cc2C)CC1` stands 102%; under `CCOC(=O)C1C(c2ccc(Cl)cc2)NC(=S)NC1(O)C(F)(F)F` (stereo unspecified), 103%.

Regarding `c1ccc2c(NC3C4CC5CC(C4)CC3C5)nc(N3CCOCC3)nc2c1` (stereo unspecified), the binding response (% of control) is 100%.

As to `Cc1ccc(Cn2ccc(NC(=O)c3cc(C(C)C)on3)n2)cc1`, the binding response (% of control) is 43.9% [inhibitor] (active). As for `O=C(COC(=O)CCc1ccc(S(=O)(=O)N2CCOCC2)cc1)Nc1cccc(Cl)c1`, the figure is 99.8%; as for `CCC(=O)NC(=S)Nc1ccc(NC(=O)c2ccco2)c(Cl)c1`, 102%; as for `Cc1cc2nc(C)n(CCCNC(=O)Nc3ccccc3)c2cc1C`, 180% (active). Under `Cn1c(SCC(=O)N2CCCc3ccccc32)nc2ccccc2c1=O` stands 96.4%.

For the molecule `COc1ccc(CC(=O)n2nc(-c3cccnc3)nc2N)cc1`, the binding response (% of control) is 97.3%. As for `OCCC1CN(Cc2cccc(OC3CCCC3)c2)CCN1Cc1ccsc1` (stereo unspecified), the figure is 102%; as for `Cc1ccc(NC(=O)CN2CCCCC2)c2c1CC(C)(C)O2`, 103%; as for `Cc1ccc(N(CC(O)CN2CCCC2)S(=O)(=O)c2ccccc2)cc1` (stereo unspecified), 99.4%.

For the molecule `O=C(CN1CCN(c2ccc(Cl)cc2)CC1)N1CCCC1`, the binding response (% of control) is 102%. Under `Cc1ccc(NC(=O)c2cccnc2C(=O)Nc2ccc(C)cc2)cc1` stands 106%. As for `O=C(CN1CCCCC1)N1c2ccccc2Sc2ccc(C(F)(F)F)cc21`, the figure is 27.5% [inhibitor] (active). Regarding `S=C1Nc2cc(Cl)ccc2Sc2ccccc21`, the binding response (% of control) was 100%. Under `Cc1c(CN2CCCC(C(=O)c3cccc(Cl)c3)C2)c(=O)n(-c2ccccc2)n1C` (stereo unspecified) stands 230% (active); under `FC(F)(F)c1cccc(Cc2noc(CN3CCC(N4CCCCC4)CC3)n2)c1`, 104%; under `Cc1ccccc1CN1CCN(C(=O)c2cccc(F)c2)CC1`, 105%. As for `N#Cc1nc(-c2ccc(OCc3ccccc3)cc2)oc1NCCCN1CCOCC1`, the binding response (% of control) is 97.2%. As to `CSc1ccc(C(=O)C2CCCN(C(=O)c3ccc(C)nc3)C2)cc1` (stereo unspecified), the binding response (% of control) is 96%.

In the case of `CCc1nnc(NS(=O)(=O)c2ccc(NC(=S)NC(=O)c3cccs3)cc2)s1`, the binding response (% of control) is 96.9%. Under `Cn1c(=NC(=O)C2CC2)sc2cc(F)cc(F)c21` stands 95.6%. Under `O=C(OCC(=O)N1CCOCC1)c1ccc(N2CCOCC2)c([N+](=O)[O-])c1` stands 102%. As for `Cc1c(CN2CCC(C)CC2)c(=O)n(-c2ccccc2)n1C`, the figure is 97%; as for `Cn1c(=NC(=O)c2ccco2)sc2cccc(F)c21`, 103%; as for `CCCCOC(=O)Cn1c(=N)n(CCN(CC)CC)c2ccccc21`, 165% (active). In the case of `CC1=CC=CC2=N/C(=N\S(=O)(=O)c3ccc(F)cc3F)c3ccccc3CN12`, the binding response (% of control) was 101%. As for `CC(Nc1nc(N2CCOCC2)nc2ccccc12)c1ccccc1` (stereo unspecified), the figure is 103%. Turning to `COC(=O)C1=C(C)N(c2ccc(C)cc2)/C(=C/c2ccc(O)cc2)C1=O`, the binding response (% of control) was 104%. As for `Cc1cc2c(c(=O)n1Cc1ccco1)C(c1ccccc1)C(C#N)=C(N)O2` (stereo unspecified), the binding response (% of control) is 101%.

In the case of `NC(=O)CSc1c[nH]c2ccccc12`, the binding response (% of control) was 25.2% [inhibitor] (active). Under `Cc1ccc(-c2cc(C(F)(F)F)n3ncc(C(=O)N4CCCCC4c4cccnc4)c3n2)cc1` (stereo unspecified) stands 100%; under `O=C(C1CCN(C2CCN(Cc3ccc4cc(F)ccc4n3)CC2)CC1)N1CCCC1`, 106%.

As to `O=C(Nc1cccc(F)c1)c1coc(=O)c(Br)c1`, the binding response (% of control) was 45.3% [inhibitor] (active). As for `CC(=O)N1CCc2cc(Br)cc(S(=O)(=O)CCC(=O)Nc3c(C)n(C)n(-c4ccccc4)c3=O)c21`, the figure is 98.9%; as for `CN(C)C(=O)CSc1n[nH]c(-c2ccco2)n1`, 107%; as for `CCOC(=O)C1=NOC(Cn2cc(C(C)=O)c(=O)[nH]c2=O)C1` (stereo unspecified), 100%. For the molecule `O=C(O)CCn1c(SCc2cc(=O)n3ccccc3n2)nc2ccsc2c1=O`, the binding response (% of control) was 101%.

Turning to `COc1ccc(C(=O)CSc2nc(C)cc(C)n2)cc1[N+](=O)[O-]`, the binding response (% of control) was 103%.

Turning to `Cc1c(-c2cccc(Cl)c2)nc2ccccc2c1C(=O)OCC(=O)N(C)C1CCS(=O)(=O)C1` (stereo unspecified), the binding response (% of control) was 97%. Under `Cc1cc(C)cc(N(CC(=O)Nc2c(C)n(C)n(-c3ccccc3)c2=O)S(C)(=O)=O)c1` stands -21.3% [inhibitor] (active). Under `CCOC(=O)c1sc(/N=C/C2=C(O)CC(C)(C)CC2=O)c(C(=O)OCC)c1C` stands 107%.

The record behind these values is PubChem BioAssay AID1439 (NMMLSC, 2008).
